Compound activity deposited in PubChem by National Center for Advancing Translational Sciences (NCATS).
VP16 counter: VP16 counterscreen qHTS for inhibitors of ROR gamma transcriptional activity. Drosophila S2 Gal4-VP16 UAS-luciferase, luminescence, 20 h. Potency, µM (top dose mostly 53.6 µM), most hits filed as inhibitors. 310,000 compounds, 3.5% hits;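 further: Gal4-VP16 expression switched on by copper sulfate through the metallothionein promoter; nearly all actives have a fitted effect of over 50% in size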
TDP1 cell noCPT: qHTS for Inhibitors of human tyrosyl-DNA phosphodiesterase 1 (TDP1): qHTS in cells in absence of CPT; DT40 Tdp1-/- hTDP1 cells, no CPT, ATP luminescence, 48 h; Potency, µM (top dose mostly 46.2 µM), usual class: inhibitors; 420,000 compounds, 15% hits; further: nearly all actives have a fitted effect of over 55% in size
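Stably hTDP1-transfected Tdp1-null chicken DT40 cells were treated with library compounds minus camptothecin and grown for at least 48 hr at 37 °C, after which cellular ATP was quantified by luminescence.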
RORgamma inh: qHTS for inhibitors of ROR gamma transcriptional activity; Nuclear receptor ROR-gamma (Mus musculus), P51450; Drosophila S2 Gal4-RORgamma UAS-luciferase reporter, 20 h; Potency, µM (titrated, usually from 53.6 µM), actives largely listed as inhibitors; 310,000 compounds, 5.4% hits; further: nearly all actives have a fitted effect of over 60% in size
Target sequence (P51450 whole entry, looked up, the tested form may be a part): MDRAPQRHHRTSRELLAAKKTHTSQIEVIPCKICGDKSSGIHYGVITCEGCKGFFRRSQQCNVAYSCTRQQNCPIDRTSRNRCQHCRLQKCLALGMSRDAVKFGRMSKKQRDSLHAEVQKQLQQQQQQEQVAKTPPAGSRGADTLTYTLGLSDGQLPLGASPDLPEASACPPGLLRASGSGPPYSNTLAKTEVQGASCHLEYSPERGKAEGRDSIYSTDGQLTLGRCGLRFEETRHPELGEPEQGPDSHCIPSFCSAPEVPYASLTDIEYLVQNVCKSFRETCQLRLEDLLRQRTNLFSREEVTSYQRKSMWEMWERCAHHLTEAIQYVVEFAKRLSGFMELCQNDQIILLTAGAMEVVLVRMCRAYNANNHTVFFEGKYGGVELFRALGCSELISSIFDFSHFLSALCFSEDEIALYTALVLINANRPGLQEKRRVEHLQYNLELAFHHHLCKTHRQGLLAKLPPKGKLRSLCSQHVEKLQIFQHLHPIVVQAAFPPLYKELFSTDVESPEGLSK
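ROR gamma transcriptional activity was tracked as Gal4-UAS luciferase output in stably transfected Drosophila Schneider cells, with compound added 1 hr before 700 uM copper sulfate induction and a 20 hr ambient-temperature incubation.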
LDHA block: qHTS assay for inhibitors of human lactate dehydrogenase; L-lactate dehydrogenase A chain (Homo sapiens), P00338; purified LDHA, NADH/diaphorase-resazurin fluorescence; hits give low values; activity change, % (values are at about 110 or 230 µM); 480,000 compounds, 0.15% hits; AID 1347041, 2019; in the data active means activity change below about -30%; inconclusive means mostly about -25% to -30%
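Human LDH5 at 2 nM final in Tris HCl pH 7.4 with 0.06 mM NADH and 0.2 mM pyruvate, reacted 5 minutes at room temperature. Remaining NADH coupled via diaphorase/resazurin; resorufin fluorescence read at 0 and 20 minutes, normalized to enzyme-free and DMSO wells.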
IL-1B inflam inh: qHTS for Inhibitors of Inflammasome Signaling: IL-1-beta AlphaLISA Primary Screen; 360,000 compounds, 4.7% hits; activity change, % at 57.5 µM; THP-1 LPS/ATP IL-1B secretion, AlphaLISA, 16 h; hits give low values; in the data active means activity change below about -50%; inconclusive means mostly about -30% to -49%
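THP-1 cells pretreated 1 hr with compounds (up to 57.5 uM final), then stimulated with LPS (250 ng/mL final) plus ATP (1.25 mM final); secreted IL-1B measured by AlphaLISA after 16 hr, decreased signal indicating inhibition.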
DT40 TDP1 CPT: qHTS for Inhibitors of human tyrosyl-DNA phosphodiesterase 1 (TDP1): qHTS in cells in presence of CPT; chicken DT40 Tdp1-/-;hTDP1 cells + 20 nM CPT, ATP luminescence, 48 h; Potency, µM (highest dose often 46.2 µM), hits mostly inhibitors; 420,000 compounds, 12% hits; further: nearly all actives have a fitted effect of over 55% in size
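Chicken DT40 Tdp1-/- cells stably complemented with human TDP1 were seeded at 400 cells/well in medium containing 20 nM camptothecin, exposed to pin-transferred compounds, and grown at 37 °C for at least 48 hr. Viability was read as ATP luminescence.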
Each line names hits and unclear results; the compound was inactive in the other large screens. This is a sample that favours compounds with a hit; in the whole collection about 18% have one here. Unless noted, the call rests on the fitted dose curve; in most records, active means well fitted curve in the direction sought with a large enough effect; inconclusive means small, poorly fitted or top-dose-only effect, or another doubt; inactive means no such curve, though single readings can be large; an effect the other way counts as inactive or inconclusive.

CCOC(=O)C1=C(C)NC(SCC(N)=O)=C(C#N)C1c1ccccc1 (configuration not stated)	none
CCOc1ccc2nc(NC(=O)CSc3nc4cccnc4n3C)sc2c1	VP16 counter inconclusive, TDP1 cell noCPT 3.3µM, RORgamma inh inconclusive, DT40 TDP1 CPT 8.2µM
CCOc1ccc2nc(NS(=O)(=O)c3ccc(NC(C)=O)cc3)sc2c1	RORgamma inh inconclusive
Cc1ccccc1NC(=O)CSc1nccc(-c2ccc(OC(F)F)cc2)n1	none (no result: VP16 counter, TDP1 cell noCPT, RORgamma inh, IL-1B inflam inh, DT40 TDP1 CPT)
O=C(NCCc1ccccc1)C1CCCN(C(=O)Nc2ccc(F)cc2)C1 (configuration not stated)	TDP1 cell noCPT 6.5µM, DT40 TDP1 CPT 6.5µM
Fc1cccc(-c2nnn3c2nc(NCCc2ccccc2)c2ccccc23)c1	none (no result: VP16 counter, RORgamma inh, IL-1B inflam inh)
CCc1ccc(NC(=O)CSc2cn(CC(=O)N3CCOCC3)c3ccccc23)cc1	TDP1 cell noCPT inconclusive (no result: VP16 counter, RORgamma inh, IL-1B inflam inh)
COc1ccc(-c2cc(C(F)(F)F)nc(SCCC(=O)N3CCN4CCCC4C3)n2)cc1 (configuration not stated)	TDP1 cell noCPT 26µM, DT40 TDP1 CPT inconclusive
Cc1ccc(SCCC(=O)N2CCN(S(=O)(=O)c3ccc(Cl)s3)CC2)cc1	none (no result: VP16 counter, TDP1 cell noCPT, RORgamma inh, IL-1B inflam inh, DT40 TDP1 CPT)
Fc1ccc(Nc2nc(N3CCOCC3)nc(N3CCOCC3)n2)cc1Cl	DT40 TDP1 CPT inconclusive
O=C(COc1ccccc1-c1noc(-c2cccc(Cl)c2)n1)N1CCCCCC1	none (no result: VP16 counter, TDP1 cell noCPT, RORgamma inh, IL-1B inflam inh, DT40 TDP1 CPT)
COC(=O)C1=NN(C(=O)c2ccccc2)C(O)(c2ccc([N+](=O)[O-])cc2)C1 (configuration not stated)	VP16 counter 7.08µM, RORgamma inh 5.01µM
CCN(CC)c1nc(N(C)C)nc(-n2cnc(SCc3ccccc3)n2)n1	none (no result: VP16 counter, TDP1 cell noCPT, RORgamma inh, IL-1B inflam inh, DT40 TDP1 CPT)
Cc1ccc(NC(=O)CN2c3cccc4cccc(c34)S2(=O)=O)cc1	TDP1 cell noCPT inconclusive, DT40 TDP1 CPT 23.1µM (no result: VP16 counter, RORgamma inh)
COCC(C)n1c(C)cc(C(=O)CN2c3cccc4cccc(c34)S2(=O)=O)c1C (configuration not stated)	TDP1 cell noCPT inconclusive (no result: VP16 counter, RORgamma inh)
CC(C)(C)CC(C)(C)NC(=S)NC1CCN(Cc2ccccc2)CC1	VP16 counter 10µM, TDP1 cell noCPT 4.6µM, RORgamma inh 14µM, IL-1B inflam inh -104, DT40 TDP1 CPT 5.2µM
C=CCn1c(-c2ccccc2)c[nH]c1=S	VP16 counter inconclusive, TDP1 cell noCPT inconclusive, DT40 TDP1 CPT 26µM
CCc1nc2ccc(C(=O)Nc3ccc(Cl)c(Cl)c3)cn2c1N(C)Cc1ccc(OC)cc1	TDP1 cell noCPT inconclusive, IL-1B inflam inh -61, DT40 TDP1 CPT 16µM (no result: VP16 counter, RORgamma inh)
CSCCC(NS(=O)(=O)c1ccc2c(c1)oc(=O)n2C)C(=O)Nc1cc(C)cc(C)c1 (configuration not stated)	none (no result: VP16 counter, TDP1 cell noCPT, RORgamma inh, IL-1B inflam inh, DT40 TDP1 CPT)
COc1cccc(CS(=O)(=O)c2nnnn2C2CCCCC2)c1	none (no result: TDP1 cell noCPT, LDHA block, IL-1B inflam inh, DT40 TDP1 CPT)
Fc1cccc(/C=N/Nc2nncc3ccccc23)c1	VP16 counter 10µM, TDP1 cell noCPT inconclusive, RORgamma inh 1.3µM, DT40 TDP1 CPT inconclusive
Cc1ccc(C2CC(c3ccc(NS(C)(=O)=O)cc3)=NN2C(=O)c2ccco2)cc1 (configuration not stated)	TDP1 cell noCPT inconclusive
CCC(C)NC(=O)C(C)NC(=O)NCCNC(=O)C1CC1 (configuration not stated)	none (no result: VP16 counter, TDP1 cell noCPT, RORgamma inh, IL-1B inflam inh, DT40 TDP1 CPT)
O=C(c1cnn2c(C(F)(F)F)cc(-c3cccs3)nc12)N1CCN(C(c2ccccc2)c2ccccc2)CC1	TDP1 cell noCPT 13µM, RORgamma inh inconclusive, DT40 TDP1 CPT 9.2µM
O=S(=O)(Nc1cccc2cccnc12)c1ccccc1O	VP16 counter 3.2µM, RORgamma inh 2µM (no result: TDP1 cell noCPT, LDHA block, IL-1B inflam inh, DT40 TDP1 CPT)
Cc1cccc(/C(N)=N/OC(=O)c2ccncc2)c1	VP16 counter inconclusive, RORgamma inh 7.1µM
N#Cc1cc2c(nc1SCC(=O)Nc1sc3c(c1C#N)CCC3)CCCCC2	DT40 TDP1 CPT inconclusive
